39 compounds from PubChem BioAssay AID493175 (National Center for Advancing Translational Sciences (NCATS), 2011) can be followed below.

SMILES strings stand for the structures. Inconclusive results are not listed. Activity calls are given as the source filed them. The call rests on the fitted dose curve; in most records, active means well fitted curve in the direction sought with a large enough effect; inconclusive means small, poorly fitted or top-dose-only effect, or another doubt; inactive means no such curve, though single readings can be large or run the other way.

Luciferin 4-monooxygenase (Photinus pyralis), sequence (P08659 whole entry, looked up): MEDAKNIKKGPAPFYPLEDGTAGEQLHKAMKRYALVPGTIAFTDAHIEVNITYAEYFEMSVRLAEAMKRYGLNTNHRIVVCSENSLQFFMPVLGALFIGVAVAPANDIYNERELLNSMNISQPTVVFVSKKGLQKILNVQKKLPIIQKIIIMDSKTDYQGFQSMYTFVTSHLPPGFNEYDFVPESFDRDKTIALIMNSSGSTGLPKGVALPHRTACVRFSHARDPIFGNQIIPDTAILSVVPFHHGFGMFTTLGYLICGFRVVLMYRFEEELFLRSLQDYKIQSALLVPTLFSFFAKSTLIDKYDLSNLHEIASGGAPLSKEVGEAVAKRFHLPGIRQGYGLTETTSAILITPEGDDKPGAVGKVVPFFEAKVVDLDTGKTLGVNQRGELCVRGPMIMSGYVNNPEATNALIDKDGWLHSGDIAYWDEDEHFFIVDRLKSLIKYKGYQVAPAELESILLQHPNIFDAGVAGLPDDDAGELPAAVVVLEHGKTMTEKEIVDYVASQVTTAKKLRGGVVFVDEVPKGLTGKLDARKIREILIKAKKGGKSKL

This test concerns the target Luciferin 4-monooxygenase (Photinus pyralis) (UniProt P08659). As to the kind of experiment: miR-21 counterscreen using purified firefly luciferase. The settings on record: purified P. pyralis luciferase, luminescence; series mostly up to 57.5 µM. An excerpt: MLPCN Grant: 1 R21 NS059478-01 Assay Provider: Qihong Huang, The Wistar Institute NCGC Assay Overview: MicroRNAs (miRNAs) are endogenously encoded small (~20-25 nucleotides), nonprotein-coding RNAs that are involved in post-transcriptional repression of target messenger RNAs (mRNAs) (Le and Hannon, 2004). Estimated to be involved in the regulation of 30% of all protein-coding mRNAs (Filipowicz et al., 2008), miRNAs play a significant role in many biological processes including cellular differentiation and tissue development (Ghildiyal and Zamore, 2009). […] Compounds active in the miR-21 FLuc assay were clustered using Leadscope and active chemical series were prioritized based on chemical properties, potential for medicinal chemistry optimization, and SAR. Within each chemical series, representative compounds were re-acquired to test for activity in a secondary assay based on the quality of their CRC, efficacy, and potency. This secondary assay to determine if compounds active in the miR-21 FLuc assay were just luciferase inhibitors. Compounds found active in both the miR-21 FLuc and purified FLuc assays are considered as false positives. Keywords: NIH Roadmap, MLPCN, MLSMR, qHTS, miR-21, firefly luciferase, FLuc, miRNA.
NCGC Assay Protocol Summary: Reagents: 50mM Tris acetate, pH 7.5; 10mM Mg acetate; 10uM D-luciferin (Sigma #L9504); 10uM ATP; 0.01% Tween-20; 0.05% BSA; 10nM P. pyralis luciferase (Sigma #L9506) Control compounds used were two known firefly luciferase inhibitors (compounds (2) and (5) in Auld et al., 2010), and DMSO. Assay Summary: Three microliters containing firefly luciferase substrates in buffer (final concentrations: 50mM Tris acetate, pH 7.5, 10mM Mg acetate, 0.01% Tween-20, 0.05% BSA, 10uM D-luciferin, and 10uM ATP) are dispensed into each well of a Greiner white, solid-bottom 1536-well format plate using a flying reagent dispenser (FRD). These assay plates were then treated with 23nL of compound or DMSO using a Kalypsys pin tool, which allows for delivery of a 6-point interplate titration of each compound to the assay plate (quantitative HTS), with a final compound concentrations ranging from approximately 60 µM to 7pM. One microliter of firefly luciferase in […] Tris-acetate buffer was then delivered by FRD to each well for a final enzyme concentration of 10nM. Luciferase activity was then measured using a ViewLux CCD imager (PerkinElmer), with an average exposure time of 2-30 seconds (2X binning, medium/high gain).
Regarding `O=C(CSc1nnc(-c2ccc(C(F)(F)F)cn2)o1)Nc1cccc(Cl)c1`, the compound was classed as inactive.

For `COc1ccc(C(=O)Nc2nnc(C(C)C)s2)cc1OC`, the call was inactive.

Turning to `COc1ccc(NC(=O)CSc2nc(SC)ns2)c(OC)c1`, the compound was classed as inactive.

`COc1ccc(Nc2cc(C(=O)NCCCN3CCN(c4ccc(OC)cc4)CC3)c3ccccc3n2)cc1`: the compound was called inactive.

`CC1=C(c2ccc(C)c(C)c2)S(=O)(=O)N=C1N1CCC(C(=O)NCCc2ccc(Cl)cc2)CC1`: the result was inactive.

Take `CCC(C)S(=O)(=O)c1oc(-c2cccs2)nc1S(=O)(=O)c1ccccc1` (centres undefined): the compound was called inactive.

Consider `COc1ccccc1C(=O)n1nc(-c2ccco2)nc1NCc1ccc(Cl)cc1`, for which the result was inactive.

For the compound `COc1ccccc1Nc1nn2c(=O)c3ccc(C(=O)NCc4cccs4)cc3nc2s1`, the call was inactive.

Take `C/C(=N\NC(=O)c1ccncc1)c1ccc(NC(=O)c2ccc(Cl)cc2)cc1`: the result was inactive.

For the compound `Nc1c(-c2nc(-c3cccs3)no2)nnn1-c1cccc(F)c1`, the compound was classed as inactive.

As for `CCS(=O)(=O)c1ncc(Cl)c(C(=O)Nc2ccc(S(=O)(=O)N(C)c3ccccc3)cc2)n1`, the compound was called inactive.

In the case of `Cc1ccc(-c2csc(NC(=O)CSc3nc4ccccc4o3)n2)cc1`, the call was inactive.

In the case of `Cc1ccc(C)c(Nc2nc3nonc3nc2Nc2cccc(C)c2C)c1`, the call was inactive.

Take `c1ccc(C2=Nn3c(nnc3-c3cc(-c4ccccc4)n[nH]3)SC2)cc1`: the activity change, negative = inhibition was -18.1% [at 2.3 µM] (inactive).

With `Cc1cc(C)cc(NC(=O)CSc2nnc(CNC(=O)c3ccco3)o2)c1`, the compound was classed as inactive.

`C/C(=N\NC(=O)c1cccs1)c1ccncc1`: the result was inactive.

As to `O=C(CSc1nnc(-c2ccncc2)o1)Nc1nncs1`, the outcome was inactive.

For `COc1ccc(CNc2n[nH]c(-c3ccco3)n2)cc1OC`, the compound was called inactive.

Regarding `Nc1c(-c2nc(-c3ccccc3Cl)no2)nnn1-c1ccccc1F`, the call was inactive.

`Nc1c(-c2nc(-c3ccncc3)no2)nnn1CC(=O)Nc1ccccc1`: the result was inactive.

Consider `Nc1c(C(=O)Nc2ccccc2Br)sc2nc(-c3cccs3)ccc12`, for which the compound was called inactive.

Regarding `COc1ccc(-n2nnc(-c3nc(-c4cccs4)no3)c2N)cc1OC`, the compound was called inactive.

For `Cc1cc(Nc2cccc(C(F)(F)F)c2)nc2ccc(NC(=O)c3cccnc3)cc12`, the compound was classed as inactive.

Regarding `COc1ccccc1CNC(=O)CCC1N=C2c3ccccc3N=C(SCc3cccc(Cl)c3)N2C1=O` (centres undefined), the compound was classed as inactive.

In the case of `Fc1cccc(Cl)c1CSc1nnc2ccccn12`, the outcome was inactive.

Turning to `Cc1cccc(N2CCN(c3ncnc4onc(C)c34)CC2C)c1` (centres undefined), the compound was classed as inactive.

As to `NC(=O)c1ccccc1NC(=O)c1ccc(-c2ccc(Br)cc2)o1`, the compound was classed as inactive.

In the case of `CS(=O)(=O)n1nc(-c2ccc(Cl)cc2)nc1SCc1ccccc1`, the compound was classed as inactive.

Turning to `Cc1ccc(-n2nnc(-c3nc(-c4cccs4)no3)c2N)cc1C`, the compound was classed as inactive.

Turning to `COc1ccc(NC(=O)CSc2nnc(-c3cccs3)o2)cc1`, the compound was called inactive.

For `CC(=O)c1cnc2nc(SCc3ccccc3)nn2c1C`, the call was inactive.

Regarding `Cc1c(-c2nsc(NC(=O)c3cccs3)n2)nnn1-c1ccc(Cl)cc1`, the compound was classed as inactive.

On to `CCCCN1C(C(=O)c2ccccc2)=C(OC(C)=O)c2ccccc2S1(=O)=O`, for which the call was inactive.

As to `Cc1ccc(-c2nc3cnccn3c2Nc2ccccc2)o1`, the call was inactive.

Regarding `Cc1ccc(-n2nnc(-c3nsc(NC(=O)c4ccccc4)n3)c2C)cc1`, the outcome was inactive.

Turning to `CC(C)S(=O)(=O)c1oc(-c2ccc(F)cc2)nc1S(=O)(=O)c1ccc(F)cc1`, the call was inactive.

For the compound `COc1ccc(NC(=O)c2ncn(-c3ccccc3)n2)cc1Cl`, the compound was called inactive.

On to `COc1ccc(OCC(=O)Nc2ccc(-c3nc4cc(Cl)ccc4o3)cc2)cc1`, for which the compound was called inactive.

As for `O=C(Nc1nnc(S(=O)(=O)N2CCCC2)s1)c1ccc(F)cc1`, the compound was classed as inactive.
